Screens as filed in PubChem BioAssay.
PGK inhibitor – T. brucei PGK inhibition. P07378. PGK/GAPDH coupled, Kinase-Glo luminescence, 60 min. Potency, µM (doses to about 57.5 µM), usual class: inhibitors. actives 0.043% (n = 380,000). AID 602233; further: nearly all actives have a fitted effect of over 60% in size
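Luminescent ATP detection (Kinase-Glo Plus) follows a 60-minute room-temperature incubation, with wells lacking PGK as controls. Buffer: 100 mM TEA (pH 7.6), 5 mM MgCl2, 0.01% Tween-20. Coupling enzyme GAPDH (100 nM final) supplies unstable 1,3-BPG in-well.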
PI5P4Ka inh – PI5P4K alpha (human) kinase inhibition; P48426; PI5P4Kalpha enzyme, ADP-Glo luminescence, 60 min; active compounds read low; max response, %; actives 1.2% (n = 330,000); active means max response of -50% or lower; inconclusive means between -30% and -50%; inactive means -30% or higher; further: value at the top dose of about 77 µM
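qHTS, 1536-well: enzyme/substrate mix, compound by pin tool, 5 microM ATP final; RT 60 min; ADP-Glo reagents 1 (45 min) then 2 (30 min); luminescence.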
KAT2A inh – blocks human GCN5L2 histone acetyltransferase | AID 504327 | Potency, µM (titrated, usually from 58.9 µM), usual class: inhibitors | actives 0.21% (n = 390,000) | Q92830 | GCN5L2 HAT assay, ThioGlo1 CoA-SH fluorescence
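qHTS, 1536-well. 20nM enzyme, pH 7.5 HEPES/EDTA/Tween-20 buffer; 15 min compound preinc., RT. Start: 75uM H3(1-25), 70uM AcCoA, 50uM ThioGlo1. Read Ex340/Em540 at t=0 (autofluorescence flag) and t=20 min.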
PI4K2A block – blocks human PI4K2A kinase activity | purified PI4K2A, ADP-Glo luminescence, 1 h; active compounds read low | actives 0.13% (n = 420,000) | activity change, negative = inhibition, % at 76.9 µM; in the data active means activity change below about -50%; inconclusive means mostly about -30% to -49%
Target sequence (Q9BTU6 whole entry, looked up): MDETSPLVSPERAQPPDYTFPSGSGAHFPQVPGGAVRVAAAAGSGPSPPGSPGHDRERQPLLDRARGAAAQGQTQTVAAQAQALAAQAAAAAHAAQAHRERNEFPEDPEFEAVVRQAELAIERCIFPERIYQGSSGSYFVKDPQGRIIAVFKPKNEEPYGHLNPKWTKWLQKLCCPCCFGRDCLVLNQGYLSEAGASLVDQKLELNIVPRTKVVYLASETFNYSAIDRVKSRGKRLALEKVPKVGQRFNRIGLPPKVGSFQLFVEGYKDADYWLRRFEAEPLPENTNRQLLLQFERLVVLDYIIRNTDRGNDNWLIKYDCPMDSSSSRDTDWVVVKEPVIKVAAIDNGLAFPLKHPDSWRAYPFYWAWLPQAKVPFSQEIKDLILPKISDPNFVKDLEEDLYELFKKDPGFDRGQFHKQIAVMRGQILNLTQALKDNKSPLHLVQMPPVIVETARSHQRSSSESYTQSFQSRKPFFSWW
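Compounds are screened against recombinant PI4K2A using PI as substrate and ATP, the latter dispensed at 300 microM. Reactions run one hour at ambient temperature before ADP-Glo detection; full inhibition defined by wells lacking enzyme.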
Pin1 inh – inhibitors of human Pin1; Pin1 FP peptide displacement, HiFluor488, 10 min; Potency, µM (highest dose often 115 µM), usual class: inhibitors; actives 0.009% (n = 390,000); active means well fitted inhibition curve with a large enough effect in the polarisation, with a control signal flat, not every such curve was filed as active; inconclusive means small, poorly fitted or top-dose-only effect, or effect the other way, or a change in a side signal; inactive means no such curve, though single readings can be large or run the other way; the % refers to the polarisation
Target sequence (Q13526 whole entry, looked up): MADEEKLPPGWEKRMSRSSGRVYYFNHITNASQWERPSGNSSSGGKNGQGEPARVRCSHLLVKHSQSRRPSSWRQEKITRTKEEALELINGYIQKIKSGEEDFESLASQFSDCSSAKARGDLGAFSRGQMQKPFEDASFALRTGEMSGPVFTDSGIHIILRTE
GoLoco inh red – blocks human Gai1 binding to RGS12 GoLoco peptide, red readout; Potency, µM (doses to about 61.6 µM), usual class: inhibitors; Gai1:RGS12 GoLoco peptide FP, rhodamine, 10 min; actives 0.44% (n = 230,000); P63096; active means well fitted inhibition curve with a large enough effect, not every such curve was filed as active; inactive means no such curve, though single readings can be large or run the other way; further: nearly all actives have a fitted effect of over 30% in size
A number is an active result; . = inactive; ? = inconclusive; / = not tested or not shown. The list is not random: actives were taken first. Their share in the collection is about 1.2%. Unless noted, the call rests on the fitted dose curve; in most records, active means well fitted curve in the direction sought with a large enough effect; inconclusive means small, poorly fitted or top-dose-only effect, or another doubt; inactive means no such curve, though single readings can be large; an effect the other way counts as inactive or inconclusive.

SMILES | PGK inhibitor | PI5P4Ka inh | KAT2A inh | PI4K2A block | Pin1 inh | GoLoco inh red
OC(COC1CCCCC1)CN1CCN(c2ccccc2)CC1 (stereo unspecified) | . | / | . | . | . | .
CSCCC(NC=O)C(=O)NC(CC(C)C)C(=O)NC(Cc1ccccc1)C(=O)O (stereo unspecified) | / | / | . | / | / | .
O=C(ONc1ccc(N=NC(=O)c2ccccc2O)cc1)c1ccccc1 | ? | -58.0 | . | . | ? | .
COc1cccc2nc3cc(C)c(C)cc3nc12 | . | ? | . | -74.7 | . | .
O=C(CN1C(=O)S/C(=C\c2cccs2)C1=O)Nc1ccc(O)c(C(=O)O)c1 | . | -58 | . | . | . | /
Cc1c(C)c2cc(Cl)c(O)c(CN3CCN(C)CC3)c2oc1=O | . | . | 25µM | . | . | .
c1ccc2c(-n3cccn3)cccc2c1 | . | . | . | . | . | .
CCOC(=O)CCC(=O)O[C@H]1C(O[C@@H]2C(C)[C@H](O[C@H]3C[C@@](C)(OC)C(O)C(C)O3)C(C)C(=O)OC(CC)[C@@](C)(O)C(O)[C@H](C)C(=O)C(C)C[C@]2(C)O)OC(C)CC1N(C)C (stereo partly specified) | / | / | . | / | / | .
NC(=O)c1ccc(N2CCN(c3ccc(O)cc3)CC2)c([N+](=O)[O-])c1 | . | -55 | . | . | ? | .
COC(=O)[C@]12C[C@H](CC(=O)NCC3CCCCC3)C(=O)N(Cc3ccccc3)C1=C[C@H](COCc1ccccc1)O[C@@H]2C | / | / | / | . | / | /
COc1ccc(-c2cc(=O)c3ccccc3o2)cc1OC | / | / | 35µM | / | / | .
CCOC(=O)C1=C(c2ccccc2)NC(=O)NC1c1ccc(OC)cc1OC (stereo unspecified) | . | . | . | . | . | /
Cc1cnc(-c2nc3ccccc3n2C(C(=O)Nc2c(C)cccc2C)C2CC2)cn1 (stereo unspecified) | / | . | / | . | / | /
O=c1c2ccccc2sn1-c1ccccc1 | . | -96 | 1µM | . | . | 18µM
O=[N+]([O-])c1ccc(O)c(-c2nn[nH]n2)c1 | . | -54 | . | . | / | .
O=C1CC(=O)N(C2CCCCC2)C(=O)N1c1ccccc1S(=O)(=O)Oc1ccccc1 | / | -64 | / | . | / | /
CCN(CC)Cc1c(O)c(Cl)cc2c(C)cc(=O)oc12 | . | ? | ? | . | ? | 16µM
Cc1nnc(NC(=O)c2ccc3c(c2)NC(=O)CS3)s1 | . | . | . | . | . | /
O=C(Nc1cccc(-c2ccccc2)c1)N1CCN(C(=O)Nc2cccc(-c3ccccc3)c2)CC1 | . | . | 35µM | . | . | .
Cc1[nH]c2ccccc2c1CC#N | . | . | . | . | . | .
CN(CC(=O)Nc1cccc(F)c1)C(=O)c1ccc(-n2cncn2)c([N+](=O)[O-])c1 | . | . | . | . | . | /
Nc1c(N=Nc2ccc(-c3ccc(N=Nc4cc(S(=O)(=O)O)c5ccccc5c4N)cc3)cc2)cc(S(=O)(=O)O)c2ccccc12 | / | / | 2.2µM | / | / | .
CCC1=NN2C(=N)/C(=C/c3ccc(OS(=O)(=O)c4ccccc4)cc3)C(=O)N=C2S1 | . | -63 | . | . | ? | /
O=C(/C=C/c1ccco1)Nc1ccccc1C(=O)Nc1cccc(C(=O)O)c1 | . | . | . | . | ? | .
CC1CCCCC12NC(=O)N(CC(=O)NCc1ccccc1)C2=O (stereo unspecified) | . | . | . | . | . | /
SMILES | PGK inhibitor | PI5P4Ka inh | KAT2A inh | PI4K2A block | Pin1 inh | GoLoco inh red
COc1cccc(CNC(=O)CN2C(=O)CC(c3ccccc3)=Nc3ccccc32)c1 | . | . | . | . | . | .
COc1ccc(N=Cc2cc(Cc3ccccc3Cl)cc([N+](=O)[O-])c2O)cc1OC | . | ? | . | . | . | .
CCc1sc(C(=O)NCCCN2CCCC2=O)cc1Br | . | . | / | . | . | /
CC1CCc2c(sc3ncnc(SCC(=O)Nc4ccc(C(=O)O)cc4)c23)C1 (stereo unspecified) | . | -67 | . | . | . | /
COc1cccc(-c2nc(NCCc3c[nH]c4ccc(OC)cc34)c3ccccc3n2)c1 | / | / | . | / | / | .
C=CC#CC[N+]1(CC#Cc2ccccc2)CCOCC1 | . | -81.8 | . | . | . | .
CCOc1ccc2nc(/N=C/c3nc(-c4ccc(Br)cc4)oc3O)sc2c1 | . | -63 | . | . | ? | .
O=c1c2ccccc2sn1-c1nccs1 | . | -81 | 3.2µM | . | . | 16µM
COC(=O)C1=C(C)N(CCCC(=O)O)C(=O)NC1c1ccc(C(F)(F)F)cc1 (stereo unspecified) | . | -81.4 | . | . | . | /
Cc1oc2ncn(C)c(=O)c2c1C(=O)N1CCN(c2ccccc2)CC1 | . | / | . | . | . | /
Cc1cc(NC(=O)CSc2nnnn2-c2cc(Cl)ccc2C)no1 | . | . | . | . | . | /
Nc1nc(N)c2[nH]c(=S)[nH]c2n1 | . | -52 | / | . | . | /
Cc1nn(C)cc1S(=O)(=O)N1CCN(c2ccccc2F)CC1 | . | . | . | . | . | /
CC(C)CC1=NN2C(=N)/C(=C\c3coc4ccccc4c3=O)C(=O)N=C2S1 | . | -53 | . | . | ? | .
Cc1cc(NC(=O)/C=C/c2ccco2)ccc1NC(=O)c1ccccc1 | . | . | 3.16µM | . | . | .
COC(=O)c1cc(S(=O)(=O)N2CCC(C)CC2)cn1C | . | . | . | . | . | /
NC(=S)NNc1c(F)c(F)c(F)c(F)c1F | . | -54 | . | . | . | .
COc1ccc2oc(C(=O)Nc3cccc(S(=O)(=O)N4CCOCC4)c3)c(C)c2c1 | . | . | . | . | . | /
Cc1ccc2nc3c(cc2c1)c(C)nn3-c1ccccc1 | . | . | . | . | . | /
Cc1nn(-c2ccccc2)c(N2CCCCC2)c1/C=N/NC(=O)c1ccncc1 | . | . | . | . | . | .
O=C(C=P(c1ccccc1)(c1ccccc1)c1ccccc1)c1ccccc1-c1ccccc1C(=O)C=P(c1ccccc1)(c1ccccc1)c1ccccc1 | . | -64.7 | / | . | ? | /
Cc1ccc(CNC(=O)c2cnccn2)cc1 | . | . | . | . | . | .
O=C(COC(=O)c1ccc(S(=O)(=O)N2CCCCC2)cc1)NCc1ccco1 | . | . | . | . | . | .
COC(=O)C1=C2SC(C)C(=O)N2C(N)=C(C#N)C1c1ccc(OC)c(OC)c1 (stereo unspecified) | . | -57.5 | . | . | . | .
